Reference: PubChem BioAssay AID1856 (The Scripps Research Institute Molecular Screening Center, 2009)
Out of some 1,300 compounds screened, fewer than 10 were called active. How the calls were made is not given here. Not all results are given here.

What follows are compounds tested on metallo-beta-lactamase IMP-1 (Pseudomonas aeruginosa) (assay: IMP-1 metallo-beta-lactamase inhibitors, confirmation, selectivity assay for selective VIM-2 inhibitor project, biochemical, epi-absorbance readout, triplicate (AID 1856;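 further: 0% = enzyme with vehicle and 100% = vehicle without enzyme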)). Settings: purified IMP-1, nitrocefin hydrolysis, epi-absorbance fluorescence; at 5.6 µM; stronger effect = higher value.

inhibition, inactive:
C=CCn1c(-c2ccccc2OCC)n[nH]c1=S -2.2%, Cc1cc(NCc2ccco2)n2c(nc3ccccc32)c1C#N -3.37%, O=C(COc1cc2oc(=O)c3c(c2cc1Cl)CCC3)NCCCN1CCOCC1 -1.87%, CCN(CC)c1ccc2cc(C(N)=O)/c(=N\NC(=O)c3ccncc3)oc2c1 -2.41%, Cc1cccn2c(=O)c(C=O)c(Nc3ccc(S(N)(=O)=O)cc3)nc12 -3.66%, COc1nc(N=C(N)N)nc2c(C)cccc12 -3.85%, COc1cc(NC(=O)C2=C(C)OCCS2)c(Cl)cc1C(=O)NCCN1CCN(C)CC1 -2.62%, CCN1CCN(CCNC(=O)c2ccc3c(c2)NC(=O)/C(=C\c2ccc(OC)c(OC)c2)S3)CC1 -3.87%, Cn1c(-c2sccc2OCc2cccc(C(F)(F)F)c2)n[nH]c1=S -2.3%, CCOC(=O)N1CCN(C(=O)C2CCN(c3ncnc4c3sc3cccc(F)c34)CC2)CC1 -2.28%, Cc1cc(-c2ccc(/C=N/n3cnnc3)o2)c([N+](=O)[O-])cc1C -2.82%, CNC(=O)c1ccsc1NC(=O)c1ccc(S(=O)(=O)N2CCOCC2)cc1 -2.75%, Cc1cc(C)c2nc3nc(C)cc(C)c3c(N)c2c1 -3.37%, COc1ccc(-c2nn3c(-c4ccccc4)nnc3s2)cc1OC -2.66%, CCc1cc(=O)oc2cc(C)cc(OCC(=O)N3CCC[C@@H]3C(=O)O)c12 -3.22%, NC(=O)C1CCN(C(=O)COc2ccc3c4c(c(=O)oc3c2)CCC4)CC1 -2.5%, COc1cc(/C=N/Nc2nn3cnnc3c3ccccc23)cc(OC)c1OC -2.07%, Cc1cc([N+](=O)[O-])c(-c2ccc(/C=N/n3cnnc3)o2)cc1Cl -2.7%, COc1ccc(Nc2cc(C)nc(-n3nc(C)cc3C)n2)cc1 -4.36%, COc1cc(-c2nn3c(-c4cccc(C)c4)nnc3s2)cc(OC)c1OC -3.37%, CCN1CCCC1CNC(=O)c1cc2c(=O)n(C)c3ccccc3c2n1C (configuration not stated) -1.43%, COC(=O)c1c(NC(=O)c2ccc(S(=O)(=O)N3CCOCC3)cc2)sc2c1CCN(C(C)C)C2 -3.07%, Cc1nc2ccccc2c2oc(C(=O)NCCCN3CCC(C)CC3)cc12 -2.57%, O=C(NCCCN1CCOCC1)c1cnn2c(-c3ccccc3)cc(-c3ccccc3)nc12 -1.31%, CCOc1cc(/C=C2\SC(N3CCCC(C)C3)=NC2=O)ccc1O (configuration not stated) -1.58%, CN1CCN(c2ccc(NC(=O)c3ccc4c(c3)[nH]c(=O)n4Cc3ccc(F)cc3)cc2)CC1 -2.45%, Nc1cccc2c1C(=O)N(Cc1nnc(-c3ccccc3Br)o1)C2=O -1.84%, O=C(NC(=S)Nc1ccccc1C(=O)O)c1ccc(-c2ccc(Br)cc2)o1 -2.92%, Cn1c2ccccc2c(=O)c2c(O)cccc21 1.94%, O=c1[nH]c(-c2ccccc2)c(-c2ccccc2)[nH]1 -1.69%, COc1ccc(/C=N/N(C)C2=NS(=O)(=O)c3ccccc32)cc1OC -2.33%, CCOc1cc(/C=C2\SC(N3CCCCC3)=NC2=O)ccc1O -4.28%, CCN1CCN(C(=O)Cn2nc(C)n3c(cc4c(OC)cccc43)c2=O)CC1 -3.39%, Clc1cc(-c2ccc(/C=N/n3cnnc3)o2)ccc1Br -2.66%, Nc1nnc2c(C(F)(F)F)nc3ccccc3n12 -2.31%, Cc1ccc(Cl)cc1-c1ccc(/C=N/n2cnnc2)o1 -3.92%, COc1ccc(CCn2c(=N)c(C(=O)NCC3CCCO3)cc3c(=O)n4cccc(C)c4nc32)cc1OC (configuration not stated) -3.13%, COC(=O)c1ccc(-c2noc(CN(Cc3ccccn3)CC3CCCO3)n2)cc1 (configuration not stated) -4.37%, CCOCCCNc1c(CC)c(C)c(C#N)c2nc3ccccc3n12 -2.98%, O=C1Nc2cc(C(=O)N3CCC(N4CCCCC4)CC3)ccc2S/C1=C\c1ccccc1 -4.01%, CCC1CCCCN1CCCNC(=O)c1cc2c(Cl)nc3ccccc3c2s1 (configuration not stated) -2%, Cc1ccc2nc(C)c3c(c2c1)N(c1ccccc1)CC3 -3.39%, Fc1ccc(-c2ccc(CNCc3ccccn3)o2)cc1Cl -3.51%, CC(NS(=O)(=O)c1ccccc1)c1n[nH]c(=S)n1-c1ccccc1 (configuration not stated) -3.01%, Cn1c(=O)c2c(nc(N3CCOCC3)n2CCNC2=NCCC2)n(C)c1=O -2.77%, CCN(CC)CCOc1ccc2c(c1)C(=NNC(=O)c1ccccn1)c1cc(OCCN(CC)CC)ccc1-2 -6.88%, CC(=O)c1ccc(-c2ccc(Cn3c(C)nc4cc(N)c(C)nc43)cc2)cc1 -2.57%, CCCc1ccc(OCCNC(=O)c2ccco2)cc1 -3.83%, CN(C)CCNc1ccc(-c2n[nH]c(=O)c3ccccc23)cc1[N+](=O)[O-] -3.19%, COc1ccc(Cc2nnc(NS(=O)(=O)Cc3ccccc3)s2)cc1 -2.35%, CC(C)(C)CC(=O)Nc1nnc(SCC(=O)NCc2cccs2)s1 -4.47%, CC1CCCC(C)N1CCCNC(=O)c1cc2c(=O)n(C)c3ccccc3c2n1C (configuration not stated) -3.58%
